Legend:
Experiment in all cases: log2 ratio of Biotin-Ahx-Ub-VS probe labelling (fragment/DMSO); higher = less target engagement (more negative = stronger competition), active = hit call of the paper (q ≤ 0.05, log2 ratio ≤ -1)
Settings in all cases: compound concentration: 200 uM; treatment time: 3 h
[1] = target: T1, ALG13 (UniProt Q9NP73)
T1 sequence (whole entry): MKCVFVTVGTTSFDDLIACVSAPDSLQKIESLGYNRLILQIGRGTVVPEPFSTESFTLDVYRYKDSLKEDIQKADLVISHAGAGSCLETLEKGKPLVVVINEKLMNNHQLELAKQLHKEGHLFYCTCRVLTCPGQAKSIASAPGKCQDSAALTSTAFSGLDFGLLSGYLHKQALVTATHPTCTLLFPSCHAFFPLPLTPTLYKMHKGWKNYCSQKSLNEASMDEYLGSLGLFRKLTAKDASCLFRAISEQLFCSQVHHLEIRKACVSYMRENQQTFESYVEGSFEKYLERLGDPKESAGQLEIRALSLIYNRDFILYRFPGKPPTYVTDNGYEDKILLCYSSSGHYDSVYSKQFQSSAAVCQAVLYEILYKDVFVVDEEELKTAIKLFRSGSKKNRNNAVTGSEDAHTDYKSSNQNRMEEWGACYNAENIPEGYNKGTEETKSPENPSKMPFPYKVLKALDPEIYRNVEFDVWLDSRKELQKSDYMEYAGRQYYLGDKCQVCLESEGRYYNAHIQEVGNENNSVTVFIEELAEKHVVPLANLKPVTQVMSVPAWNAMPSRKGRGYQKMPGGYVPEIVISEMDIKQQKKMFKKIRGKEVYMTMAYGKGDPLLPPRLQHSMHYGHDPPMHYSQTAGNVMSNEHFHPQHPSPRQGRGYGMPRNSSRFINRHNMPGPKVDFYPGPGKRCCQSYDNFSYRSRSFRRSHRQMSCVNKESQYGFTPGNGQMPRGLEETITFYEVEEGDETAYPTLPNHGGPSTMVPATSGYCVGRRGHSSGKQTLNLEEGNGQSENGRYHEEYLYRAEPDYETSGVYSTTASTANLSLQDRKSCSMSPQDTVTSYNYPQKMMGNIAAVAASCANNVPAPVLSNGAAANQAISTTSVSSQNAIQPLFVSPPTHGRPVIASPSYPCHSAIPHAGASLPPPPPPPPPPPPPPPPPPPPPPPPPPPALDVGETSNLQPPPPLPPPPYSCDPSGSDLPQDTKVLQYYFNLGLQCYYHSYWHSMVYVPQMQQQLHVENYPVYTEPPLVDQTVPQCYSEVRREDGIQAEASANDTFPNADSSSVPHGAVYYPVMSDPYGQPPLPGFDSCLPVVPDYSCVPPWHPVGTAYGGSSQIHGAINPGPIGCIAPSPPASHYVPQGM
Procedure, shortened: (§1)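 The table lists average log2 ratios of fragment over vehicle, from an unpaired t-test on global-median-normalised Spectronaut label-free quantities. Proteins with ≥2 unique peptides were used. Samples were HEK293T lysate (495 µg) treated in triplicate with fragment at 200 µM or vehicle for 3 h, then with Biotin-Ahx-Ub-VS (0.5 µM final) for 1 h, with labelled DUBs NeutrAvidin-enriched and run by diaPASEF LC-MS/MS.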

[2] = target: ATXN3 (UniProt P54252)
ATXN3, sequence (P54252 whole entry): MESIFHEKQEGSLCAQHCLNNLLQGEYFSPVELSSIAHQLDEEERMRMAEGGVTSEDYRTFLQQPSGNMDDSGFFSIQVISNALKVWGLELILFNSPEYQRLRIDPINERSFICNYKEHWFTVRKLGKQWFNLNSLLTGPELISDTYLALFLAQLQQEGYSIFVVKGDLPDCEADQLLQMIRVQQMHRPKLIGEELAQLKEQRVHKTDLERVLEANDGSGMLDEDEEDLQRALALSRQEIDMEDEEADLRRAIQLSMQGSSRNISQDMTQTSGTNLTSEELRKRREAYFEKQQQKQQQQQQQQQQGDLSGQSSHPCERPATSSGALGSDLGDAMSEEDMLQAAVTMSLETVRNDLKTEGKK
Procedure, shortened: as §1

[3] = target: T2, BAP1 (UniProt Q92560)
T2 sequence (whole entry): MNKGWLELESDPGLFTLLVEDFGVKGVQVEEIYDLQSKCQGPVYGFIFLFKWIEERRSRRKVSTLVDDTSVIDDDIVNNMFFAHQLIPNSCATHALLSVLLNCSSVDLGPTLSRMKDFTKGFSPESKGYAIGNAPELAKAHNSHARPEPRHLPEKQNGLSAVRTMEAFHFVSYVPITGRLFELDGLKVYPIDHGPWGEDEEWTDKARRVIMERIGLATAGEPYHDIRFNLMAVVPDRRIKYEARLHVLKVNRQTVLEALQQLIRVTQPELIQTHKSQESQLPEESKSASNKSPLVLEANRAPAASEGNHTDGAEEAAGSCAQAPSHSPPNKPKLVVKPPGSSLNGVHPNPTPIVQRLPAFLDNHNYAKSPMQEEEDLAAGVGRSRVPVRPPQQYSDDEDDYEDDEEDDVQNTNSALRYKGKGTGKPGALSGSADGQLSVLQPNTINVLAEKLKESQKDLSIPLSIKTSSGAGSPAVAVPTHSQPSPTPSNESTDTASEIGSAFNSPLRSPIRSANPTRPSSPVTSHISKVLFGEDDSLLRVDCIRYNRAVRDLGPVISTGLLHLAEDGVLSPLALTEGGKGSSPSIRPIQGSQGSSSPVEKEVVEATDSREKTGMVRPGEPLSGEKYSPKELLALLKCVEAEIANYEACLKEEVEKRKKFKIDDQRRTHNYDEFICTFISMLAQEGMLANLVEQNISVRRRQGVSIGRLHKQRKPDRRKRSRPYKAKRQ
Procedure, shortened: as §1

[4] = target: EIF3F (UniProt O00303)
EIF3F, sequence (O00303 whole entry): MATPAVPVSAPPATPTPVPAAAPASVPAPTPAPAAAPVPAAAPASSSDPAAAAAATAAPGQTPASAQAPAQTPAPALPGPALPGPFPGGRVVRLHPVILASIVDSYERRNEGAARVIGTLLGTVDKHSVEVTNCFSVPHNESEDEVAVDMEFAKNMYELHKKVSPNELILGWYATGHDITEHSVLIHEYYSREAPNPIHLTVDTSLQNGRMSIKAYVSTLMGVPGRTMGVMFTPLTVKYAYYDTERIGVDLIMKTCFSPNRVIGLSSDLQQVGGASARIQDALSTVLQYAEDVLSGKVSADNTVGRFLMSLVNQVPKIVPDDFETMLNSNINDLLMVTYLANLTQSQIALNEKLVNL
Procedure, shortened: as §1

[5] = target: EIF3H (UniProt O15372)
EIF3H, sequence (O15372 whole entry): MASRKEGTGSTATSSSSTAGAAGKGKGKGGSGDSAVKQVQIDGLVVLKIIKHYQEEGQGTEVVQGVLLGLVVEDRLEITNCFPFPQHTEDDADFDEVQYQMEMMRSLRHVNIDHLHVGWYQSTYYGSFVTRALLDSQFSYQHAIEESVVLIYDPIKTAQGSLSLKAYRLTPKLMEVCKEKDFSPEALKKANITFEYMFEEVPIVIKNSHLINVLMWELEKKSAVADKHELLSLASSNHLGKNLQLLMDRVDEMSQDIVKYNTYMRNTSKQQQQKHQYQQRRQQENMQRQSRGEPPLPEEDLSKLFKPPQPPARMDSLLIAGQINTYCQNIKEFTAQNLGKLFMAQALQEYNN
Procedure, shortened: as §1

[6] = target: T3, FAM105A (UniProt Q9NUU6)
T3 sequence (whole entry): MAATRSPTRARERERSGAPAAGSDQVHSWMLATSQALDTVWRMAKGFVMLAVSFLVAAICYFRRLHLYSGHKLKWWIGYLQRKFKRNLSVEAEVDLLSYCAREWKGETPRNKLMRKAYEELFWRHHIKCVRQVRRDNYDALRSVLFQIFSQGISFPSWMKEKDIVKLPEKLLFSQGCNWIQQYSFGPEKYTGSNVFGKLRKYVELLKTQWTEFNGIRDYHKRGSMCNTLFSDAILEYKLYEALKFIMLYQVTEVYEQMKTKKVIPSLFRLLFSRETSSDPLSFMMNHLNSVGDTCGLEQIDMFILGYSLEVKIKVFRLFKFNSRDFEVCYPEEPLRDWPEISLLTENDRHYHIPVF
Procedure, shortened: as §1

[7] = target: OTUB1 (UniProt Q96FW1)
OTUB1, sequence (Q96FW1 whole entry): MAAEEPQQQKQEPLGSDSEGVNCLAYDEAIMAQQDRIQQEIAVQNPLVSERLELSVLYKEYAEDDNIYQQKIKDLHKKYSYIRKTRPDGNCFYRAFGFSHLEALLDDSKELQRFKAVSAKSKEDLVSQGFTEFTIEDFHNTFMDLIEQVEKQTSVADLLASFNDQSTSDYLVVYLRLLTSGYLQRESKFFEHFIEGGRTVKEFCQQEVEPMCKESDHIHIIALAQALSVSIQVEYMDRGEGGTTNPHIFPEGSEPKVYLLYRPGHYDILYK
Procedure, shortened: as §1

[8] = target: T4, OTUD4 (UniProt Q01804)
T4 sequence (whole entry): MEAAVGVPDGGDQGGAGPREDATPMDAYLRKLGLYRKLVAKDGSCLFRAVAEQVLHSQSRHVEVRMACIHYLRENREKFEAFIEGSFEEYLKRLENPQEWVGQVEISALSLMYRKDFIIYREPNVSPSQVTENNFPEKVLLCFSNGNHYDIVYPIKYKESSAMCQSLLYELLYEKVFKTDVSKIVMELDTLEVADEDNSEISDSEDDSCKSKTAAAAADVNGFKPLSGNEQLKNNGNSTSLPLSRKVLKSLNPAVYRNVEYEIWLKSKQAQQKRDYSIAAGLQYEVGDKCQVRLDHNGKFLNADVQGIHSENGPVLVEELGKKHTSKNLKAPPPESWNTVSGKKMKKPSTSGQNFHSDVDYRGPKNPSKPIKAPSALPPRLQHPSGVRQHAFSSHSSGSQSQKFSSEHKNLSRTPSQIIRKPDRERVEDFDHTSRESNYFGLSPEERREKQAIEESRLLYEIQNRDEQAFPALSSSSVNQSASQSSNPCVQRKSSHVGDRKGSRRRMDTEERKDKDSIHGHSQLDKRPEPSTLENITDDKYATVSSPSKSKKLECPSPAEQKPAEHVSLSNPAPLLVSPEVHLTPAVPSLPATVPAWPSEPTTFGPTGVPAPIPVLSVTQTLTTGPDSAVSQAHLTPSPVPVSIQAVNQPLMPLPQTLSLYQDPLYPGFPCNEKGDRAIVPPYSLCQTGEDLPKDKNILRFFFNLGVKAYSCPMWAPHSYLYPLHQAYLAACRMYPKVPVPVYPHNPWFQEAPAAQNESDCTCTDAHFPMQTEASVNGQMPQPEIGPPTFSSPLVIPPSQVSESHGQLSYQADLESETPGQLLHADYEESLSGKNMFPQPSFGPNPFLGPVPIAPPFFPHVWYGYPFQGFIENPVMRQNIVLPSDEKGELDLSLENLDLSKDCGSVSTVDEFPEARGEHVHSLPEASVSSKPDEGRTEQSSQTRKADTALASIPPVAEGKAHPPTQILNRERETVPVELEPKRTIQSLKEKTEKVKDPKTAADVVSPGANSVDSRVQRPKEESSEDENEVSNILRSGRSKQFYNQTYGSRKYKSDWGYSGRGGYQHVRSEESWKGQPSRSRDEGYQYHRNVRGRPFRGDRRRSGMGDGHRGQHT
Procedure, shortened: as §1

[9] = target: T5, OTUD5 (UniProt Q96G74)
T5 sequence (whole entry): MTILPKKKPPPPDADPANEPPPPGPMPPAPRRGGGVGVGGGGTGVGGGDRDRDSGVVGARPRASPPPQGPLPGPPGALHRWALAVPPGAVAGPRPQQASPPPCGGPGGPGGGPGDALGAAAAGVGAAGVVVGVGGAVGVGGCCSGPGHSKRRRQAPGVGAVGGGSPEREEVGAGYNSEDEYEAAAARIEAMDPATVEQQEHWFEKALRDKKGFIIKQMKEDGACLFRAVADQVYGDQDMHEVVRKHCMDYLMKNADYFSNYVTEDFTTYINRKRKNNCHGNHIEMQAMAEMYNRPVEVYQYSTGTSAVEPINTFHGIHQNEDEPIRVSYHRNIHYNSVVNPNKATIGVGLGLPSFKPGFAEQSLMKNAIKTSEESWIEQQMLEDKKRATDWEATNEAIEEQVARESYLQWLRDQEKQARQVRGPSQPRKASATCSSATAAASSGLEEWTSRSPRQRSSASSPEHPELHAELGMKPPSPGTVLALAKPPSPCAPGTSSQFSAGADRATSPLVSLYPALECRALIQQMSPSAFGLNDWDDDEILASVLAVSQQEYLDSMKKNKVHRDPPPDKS
Procedure, shortened: as §1

Measured: log2 ratio of Biotin-Ahx-Ub-VS probe labelling

Cl.Cn1cnc2cc(CNC(=O)CCl)ccc21
active: [3] -2.15
inactive: [1] 0.056 | [2] -0.239 | [4] -0.304 | [5] 0.311 | [6] -0.318 | [7] 0.0608 | [8] -0.0323 | [9] -0.121

Reference: the supplement of paper PMC11732987, “Enantioselective OTUD7B fragment discovery through chemoproteomics screening and high-throughput optimisation” (Communications Chemistry, 2025)
